Results: ChEMBL document CHEMBL2218924, “A broad activity screen in support of a chemogenomic map for kinase signalling research and drug discovery” (Biochem J, 2013)

Columns and labels:
[1] = target: Tyrosine-protein kinase Lck (Homo sapiens) (UniProt P06239); settings: at 10 µM
[2] = target: Tyrosine-protein kinase Lck (Homo sapiens) (UniProt P06239); settings: at 1 µM
[3] = target: Tyrosine-protein kinase Lck (Homo sapiens) (UniProt P06239); settings: at 10 µM; remark: listed apart in the source
[4] = target: Tyrosine-protein kinase Lyn (Homo sapiens) (UniProt P07948); settings: at 1 µM
[5] = target: Tyrosine-protein kinase Lyn (Homo sapiens) (UniProt P07948); settings: at 10 µM
[6] = target: Mitogen-activated protein kinase 3 (Homo sapiens) (UniProt P27361); settings: at 1 µM
[7] = target: Mitogen-activated protein kinase 3 (Homo sapiens) (UniProt P27361); settings: at 10 µM
[8] = target: Mitogen-activated protein kinase 1 (Homo sapiens) (UniProt P28482); settings: at 1 µM
[9] = target: Mitogen-activated protein kinase 1 (Homo sapiens) (UniProt P28482); settings: at 10 µM
[10] = target: MAP kinase-activated protein kinase 2 (Homo sapiens) (UniProt P49137); settings: at 1 µM
[11] = target: MAP kinase-activated protein kinase 2 (Homo sapiens) (UniProt P49137); settings: at 10 µM
[12] = target: MAP kinase-activated protein kinase 3 (Homo sapiens) (UniProt Q16644); settings: at 10 µM
[13] = target: Serine/threonine-protein kinase MARK1 (Homo sapiens) (UniProt Q9P0L2); settings: at 1 µM
[14] = target: Serine/threonine-protein kinase MARK1 (Homo sapiens) (UniProt Q9P0L2); settings: at 10 µM
[15] = target: Dual specificity mitogen-activated protein kinase kinase 1 (Homo sapiens) (UniProt Q02750); settings: at 1 µM
[16] = target: Dual specificity mitogen-activated protein kinase kinase 1 (Homo sapiens) (UniProt Q02750); settings: at 10 µM
[17] = target: Maternal embryonic leucine zipper kinase (Homo sapiens) (UniProt Q14680); settings: at 1 µM
[18] = target: Maternal embryonic leucine zipper kinase (Homo sapiens) (UniProt Q14680); settings: at 10 µM
[19] = target: Misshapen-like kinase 1 (Homo sapiens) (UniProt Q8N4C8); settings: at 1 µM
[20] = target: Misshapen-like kinase 1 (Homo sapiens) (UniProt Q8N4C8); settings: at 10 µM

Mitogen-activated protein kinase 1 (Homo sapiens), sequence (P28482 whole entry): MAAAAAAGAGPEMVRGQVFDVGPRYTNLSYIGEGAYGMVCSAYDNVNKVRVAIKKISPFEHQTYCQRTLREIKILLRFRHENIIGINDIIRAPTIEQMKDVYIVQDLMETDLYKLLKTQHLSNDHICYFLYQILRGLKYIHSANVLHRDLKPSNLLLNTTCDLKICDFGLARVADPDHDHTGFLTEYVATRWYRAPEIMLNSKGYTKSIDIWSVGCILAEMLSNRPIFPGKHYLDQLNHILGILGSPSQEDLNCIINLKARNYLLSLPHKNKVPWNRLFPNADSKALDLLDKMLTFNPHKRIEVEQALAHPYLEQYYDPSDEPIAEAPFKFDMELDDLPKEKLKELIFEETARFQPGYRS
Tyrosine-protein kinase Lyn (Homo sapiens), sequence (P07948 2-512 limits assumed): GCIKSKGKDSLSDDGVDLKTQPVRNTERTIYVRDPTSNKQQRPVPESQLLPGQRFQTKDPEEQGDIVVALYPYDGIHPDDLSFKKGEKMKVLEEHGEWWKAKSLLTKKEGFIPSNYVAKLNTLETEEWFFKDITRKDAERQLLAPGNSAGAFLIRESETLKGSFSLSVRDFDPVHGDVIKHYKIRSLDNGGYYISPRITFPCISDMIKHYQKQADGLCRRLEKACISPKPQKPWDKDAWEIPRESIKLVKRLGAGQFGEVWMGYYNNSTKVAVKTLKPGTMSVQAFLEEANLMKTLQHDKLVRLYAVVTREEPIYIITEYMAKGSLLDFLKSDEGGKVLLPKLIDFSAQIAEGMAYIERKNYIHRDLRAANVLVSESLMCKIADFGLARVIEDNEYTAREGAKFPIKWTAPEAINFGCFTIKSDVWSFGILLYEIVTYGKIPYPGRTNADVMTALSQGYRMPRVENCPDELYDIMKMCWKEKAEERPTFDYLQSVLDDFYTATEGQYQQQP
MAP kinase-activated protein kinase 3 (Homo sapiens), sequence (Q16644 whole entry, looked up): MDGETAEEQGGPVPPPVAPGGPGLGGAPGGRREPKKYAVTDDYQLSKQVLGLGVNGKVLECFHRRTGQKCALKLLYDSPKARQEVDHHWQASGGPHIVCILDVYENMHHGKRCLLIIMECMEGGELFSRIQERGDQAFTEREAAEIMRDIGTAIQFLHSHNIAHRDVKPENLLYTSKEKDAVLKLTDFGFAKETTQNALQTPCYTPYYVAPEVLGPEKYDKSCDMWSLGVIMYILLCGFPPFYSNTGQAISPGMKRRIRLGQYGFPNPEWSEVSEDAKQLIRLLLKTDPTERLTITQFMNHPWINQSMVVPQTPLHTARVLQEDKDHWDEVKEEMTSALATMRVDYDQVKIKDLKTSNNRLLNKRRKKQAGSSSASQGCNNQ
MAP kinase-activated protein kinase 2 (Homo sapiens), sequence (P49137 whole entry, looked up): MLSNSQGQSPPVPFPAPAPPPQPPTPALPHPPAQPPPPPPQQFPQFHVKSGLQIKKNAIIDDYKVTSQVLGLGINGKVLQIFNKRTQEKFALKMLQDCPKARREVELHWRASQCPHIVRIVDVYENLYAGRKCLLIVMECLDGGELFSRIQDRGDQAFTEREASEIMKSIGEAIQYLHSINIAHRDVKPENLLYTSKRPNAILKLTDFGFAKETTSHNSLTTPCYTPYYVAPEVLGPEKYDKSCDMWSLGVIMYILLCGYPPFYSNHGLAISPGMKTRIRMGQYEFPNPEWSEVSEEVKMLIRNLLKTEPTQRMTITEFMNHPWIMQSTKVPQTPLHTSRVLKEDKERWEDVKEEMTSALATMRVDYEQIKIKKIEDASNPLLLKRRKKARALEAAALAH
Maternal embryonic leucine zipper kinase (Homo sapiens), sequence (Q14680 whole entry, looked up): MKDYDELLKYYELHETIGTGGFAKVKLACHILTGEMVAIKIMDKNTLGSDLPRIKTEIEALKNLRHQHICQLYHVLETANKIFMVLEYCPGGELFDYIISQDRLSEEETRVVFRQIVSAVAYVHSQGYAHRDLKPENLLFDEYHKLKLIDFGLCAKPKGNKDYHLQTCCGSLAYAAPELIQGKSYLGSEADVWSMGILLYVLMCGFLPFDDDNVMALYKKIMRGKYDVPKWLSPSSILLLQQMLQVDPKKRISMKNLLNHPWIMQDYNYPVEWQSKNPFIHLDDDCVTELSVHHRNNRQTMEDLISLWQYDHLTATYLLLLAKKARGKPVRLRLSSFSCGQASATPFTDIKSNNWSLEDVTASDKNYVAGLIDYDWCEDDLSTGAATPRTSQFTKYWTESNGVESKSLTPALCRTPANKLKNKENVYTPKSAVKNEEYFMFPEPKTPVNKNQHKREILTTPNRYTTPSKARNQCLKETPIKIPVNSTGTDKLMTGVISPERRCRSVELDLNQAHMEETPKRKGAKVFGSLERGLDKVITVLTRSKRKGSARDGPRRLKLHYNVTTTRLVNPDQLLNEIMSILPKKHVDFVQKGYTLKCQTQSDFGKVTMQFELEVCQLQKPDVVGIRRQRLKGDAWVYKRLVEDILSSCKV
Serine/threonine-protein kinase MARK1 (Homo sapiens), sequence (Q9P0L2 whole entry, looked up): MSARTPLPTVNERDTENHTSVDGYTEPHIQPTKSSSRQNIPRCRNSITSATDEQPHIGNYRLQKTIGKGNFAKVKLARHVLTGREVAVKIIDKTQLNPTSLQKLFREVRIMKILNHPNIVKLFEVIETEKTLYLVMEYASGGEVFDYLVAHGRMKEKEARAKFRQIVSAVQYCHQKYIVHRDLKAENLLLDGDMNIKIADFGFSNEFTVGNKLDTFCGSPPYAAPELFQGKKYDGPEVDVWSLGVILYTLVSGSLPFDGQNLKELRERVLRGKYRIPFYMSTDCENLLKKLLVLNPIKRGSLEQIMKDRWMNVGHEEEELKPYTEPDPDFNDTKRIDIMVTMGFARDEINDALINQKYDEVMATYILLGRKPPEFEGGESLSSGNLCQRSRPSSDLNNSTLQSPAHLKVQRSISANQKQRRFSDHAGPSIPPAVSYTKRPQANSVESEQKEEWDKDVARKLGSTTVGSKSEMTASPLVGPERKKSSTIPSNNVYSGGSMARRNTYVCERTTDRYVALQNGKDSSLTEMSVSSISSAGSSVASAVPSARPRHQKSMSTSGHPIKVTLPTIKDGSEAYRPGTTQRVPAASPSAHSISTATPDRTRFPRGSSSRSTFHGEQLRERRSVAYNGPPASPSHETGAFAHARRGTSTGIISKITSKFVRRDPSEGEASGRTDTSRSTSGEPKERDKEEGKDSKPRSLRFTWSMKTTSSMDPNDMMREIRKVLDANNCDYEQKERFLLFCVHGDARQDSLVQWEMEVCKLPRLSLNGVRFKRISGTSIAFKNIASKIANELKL
Tyrosine-protein kinase Lck (Homo sapiens), sequence (P06239 2-509 limits assumed): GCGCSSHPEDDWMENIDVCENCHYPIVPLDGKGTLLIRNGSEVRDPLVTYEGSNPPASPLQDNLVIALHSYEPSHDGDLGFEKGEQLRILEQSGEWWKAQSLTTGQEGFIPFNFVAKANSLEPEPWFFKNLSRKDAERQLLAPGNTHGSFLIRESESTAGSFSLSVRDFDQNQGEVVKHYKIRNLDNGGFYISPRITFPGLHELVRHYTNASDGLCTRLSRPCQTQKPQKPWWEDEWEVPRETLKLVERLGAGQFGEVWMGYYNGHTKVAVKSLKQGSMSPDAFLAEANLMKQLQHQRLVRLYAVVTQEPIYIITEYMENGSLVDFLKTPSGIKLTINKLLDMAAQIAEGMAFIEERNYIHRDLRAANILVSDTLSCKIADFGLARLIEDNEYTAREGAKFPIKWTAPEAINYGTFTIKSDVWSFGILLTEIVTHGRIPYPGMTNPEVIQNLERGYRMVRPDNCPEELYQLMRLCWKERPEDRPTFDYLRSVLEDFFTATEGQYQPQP
Dual specificity mitogen-activated protein kinase kinase 1 (Homo sapiens), sequence (Q02750 whole entry): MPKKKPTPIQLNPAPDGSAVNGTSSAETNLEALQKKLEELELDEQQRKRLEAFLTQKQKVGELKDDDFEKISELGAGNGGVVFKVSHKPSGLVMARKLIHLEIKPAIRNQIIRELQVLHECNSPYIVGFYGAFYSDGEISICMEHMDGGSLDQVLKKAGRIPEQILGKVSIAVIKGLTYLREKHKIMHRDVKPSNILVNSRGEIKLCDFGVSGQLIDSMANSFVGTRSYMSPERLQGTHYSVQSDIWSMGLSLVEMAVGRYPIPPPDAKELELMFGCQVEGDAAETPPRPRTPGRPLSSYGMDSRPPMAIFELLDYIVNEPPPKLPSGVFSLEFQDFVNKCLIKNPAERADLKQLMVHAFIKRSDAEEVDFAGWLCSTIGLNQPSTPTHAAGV
Mitogen-activated protein kinase 3 (Homo sapiens), sequence (P27361 whole entry): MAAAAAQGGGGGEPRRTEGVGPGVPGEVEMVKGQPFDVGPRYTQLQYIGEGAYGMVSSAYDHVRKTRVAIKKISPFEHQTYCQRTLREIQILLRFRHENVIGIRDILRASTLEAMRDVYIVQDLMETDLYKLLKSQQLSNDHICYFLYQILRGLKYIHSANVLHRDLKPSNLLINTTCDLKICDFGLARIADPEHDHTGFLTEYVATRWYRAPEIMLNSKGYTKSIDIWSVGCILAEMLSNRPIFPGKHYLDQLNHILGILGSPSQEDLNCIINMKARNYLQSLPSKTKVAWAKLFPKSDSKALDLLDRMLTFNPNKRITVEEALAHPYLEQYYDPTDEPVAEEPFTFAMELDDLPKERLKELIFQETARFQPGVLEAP

| SMILES | residual activity [1] [%] | residual activity [2] [%] | residual activity [3] [%] | residual activity [4] [%] | residual activity [5] [%] | residual activity [6] [%] | residual activity [7] [%] | residual activity [8] [%] | residual activity [9] [%] | residual activity [10] [%] | residual activity [11] [%] | residual activity [12] [%] | residual activity [13] [%] | residual activity [14] [%] | residual activity [15] [%] | residual activity [16] [%] | residual activity [17] [%] | residual activity [18] [%] | residual activity [19] [%] | residual activity [20] [%] |
| --- | --- | --- | --- | --- | --- | --- | --- | --- | --- | --- | --- | --- | --- | --- | --- | --- | --- | --- | --- | --- |
| O=C1NC(=O)c2cc(Nc3ccc(F)cc3)c(Nc3ccc(F)cc3)cc21 | 26 | 77 | 44 | 35 | 7 | 79 | 57 | 103 | 99 | 90 | 93 | 69 | 82 | 75 | 109 | 122 | 89 | 76 | 83 | 71 |
| O=C1Nc2cc(Br)ccc2/C1=C1/Nc2ccccc2/C1=N\O | 10 | 1 | 19 | 4 | 1 | 102 | 80 | 108 | 106 | 96 | 90 | 91 | 21 | 19 | 71 | 107 | 34 | 48 | 91 | 70 |
| CNc1cc2c(Nc3cccc(Br)c3)ncnc2cn1 | 19 | 73 | 79 | 10 | 5 | 86 | 95 | 102 | 96 | 119 | 112 | 99 | 88 | 73 | 84 | 53 | 109 | 112 | 92 | 87 |
| Cc1ccc(NC2=CC(=O)c3sc(C)nc3C2=O)cc1 | 80 | 92 | 98 | 80 | 71 | 102 | 120 | 108 | 106 | 85 | 87 | 61 | 87 | 80 | 99 | 116 | 95 | 85 | 106 | 94 |
| COc1ccc(CNc2nc(N(CCO)CCO)nc3c2ncn3C(C)C)cc1 | 77 | 104 | 79 | 74 | 78 | 91 | 87 | 123 | 87 | 96 | 81 | 98 | 85 | 72 | 103 | 120 | 77 | 38 | 103 | 92 |
| COc1cccc(-c2cc(=O)c3ccccc3o2)c1N | 85 | 103 | 93 | 93 | 80 | 106 | 90 | 114 | 96 | 99 | 78 | 97 | 87 | 85 | 103 | 111 | 109 | 113 | 98 | 96 |
| CCC(=O)Nc1ccc2ncnc(Nc3cccc(Br)c3)c2c1 | 67 | 77 | 75 | 28 | 5 | 83 | 85 | 93 | 94 | 88 | 95 | 88 | 84 | 90 | 93 | 92 | 90 | 96 | 83 | 82 |
| Cc1nc(-c2ccccc2)c(-c2ccncc2)o1 | 59 | 45 | 42 | 0 | 0 | 116 | 97 | 118 | 100 | 95 | 110 | 101 | 97 | 89 | 105 | 106 | 104 | 89 | 118 | 88 |
| O=C(O)c1ccc2c3c1cccc3c(=O)n1c3ccccc3nc21 | 109 | 95 | 79 | 96 | 87 | 117 | 77 | 123 | 96 | 86 | 95 | 106 | 81 | 35 | 94 | 97 | 91 | 53 |  | 5 |
| N#CCCc1ccc2c(c1)-c1[nH]c3ccc([N+](=O)[O-])cc3c1CC(=O)N2 | 13 | 24 | 23 | 5 | 0 | 58 | 34 |  | 51 | 57 | 39 | 49 | 30 | 9 |  |  | 69 | 52 | 38 | 17 |
| COc1cc2ncc(-c3ccccc3)nc2cc1OC | 75 | 86 | 80 | 67 | 58 | 89 | 81 |  |  |  | 80 |  | 90 | 80 |  |  | 69 | 60 | 92 | 62 |
| CN(C)CCCn1cc(C2=C(c3c[nH]c4ccccc34)C(=O)NC2=O)c2ccccc21 | 49 | 80 | 43 | 79 | 22 |  |  |  |  | 108 | 73 | 109 | 65 | 25 | 109 | 52 | 41 | 13 | 84 | 47 |
| O=c1c2ccccc2[nH]c(=S)n1CCN1CCC(=C(c2ccc(F)cc2)c2ccc(F)cc2)CC1 | 107 | 83 | 65 | 83 | 46 | 88 | 61 | 103 | 80 | 97 | 89 | 86 | 100 | 87 | 98 | 92 | 86 | 86 | 88 | 65 |
| COc1cc2ncnc(Nc3ccc(NC(=O)c4ccccc4)cc3)c2cc1OC | 17 | 30 | 9 | 32 | 6 | 88 | 83 | 103 | 103 | 108 | 98 | 93 | 105 | 95 |  |  | 77 | 50 |  | 92 |
